Measured values reported in PubChem BioAssay (NCATS).
Results filed as inconclusive are left out. The source made the active and inactive calls. Calls follow the shape of the dose curve; as a rule, active = well fitted inhibition curve with a large enough effect; inconclusive = small, poorly fitted or top-dose-only effect; inactive = no such curve, though single readings can be large or run the other way.

Assay: qHTS assay for measurement of the activity of small molecule inhibitors on Zika virus induced Caspase-3 activity in human iPSC derived neural progenitor cells (hNPCs) (AID 1224857); also: % of control where 0% means no effect; nearly all actives have a fitted effect of over 65% in size
Settings: hNPCs ZIKV-induced caspase-3/7, Caspase-Glo luminescence, 6 h; series mostly up to 45.7 µM; activity change, negative = inhibition: at the top concentration
Method in brief: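 hNPCs seeded 350 cells/well, cultured 16–20 h; compounds added 1 h before ZIKV (2 FFU/cell), 37 C 6 h. Caspase-Glo 3/7 luminescence after 30 min RT; % inhibition from induction scaled to uninfected (0%) and infected (100%) wells.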

Row | Structure (SMILES) | activity change, negative = inhibition | Potency
1 | c1ccc(-c2nn3c(c2-c2ccnc4cc(OCCN5CCOCC5)ccc24)CCC3)nc1 | 25% (inactive) | –
2 | Nc1cccc(S(=O)(=O)N2CCCN(S(=O)(=O)c3ccc4c(c3)OCCO4)CC2)c1 | 2.82% (inactive) | –
3 | O=C1CCCC2=C1C(c1[nH]ncc1Cl)N=C(Nc1nc3ccccc3o1)N2 (configuration not stated) | 5.8% (inactive) | –
4 | COCCNCCCn1c(C(=O)CF)c(-c2ccc(C)cc2)c2c(N)ncnc21 | 21.7% (inactive) | –
5 | COc1ccc([C@@H]2CC(=O)c3c(O)cc(O[C@@H]4O[C@H](CO[C@@H]5O[C@@H](C)[C@H](O)[C@@H](O)[C@@H]5O)[C@@H](O)[C@H](O)[C@@H]4O)cc3O2)cc1O | – | inactive
6 | Cc1ccccc1C(C(=O)NC1CCCC1)N(C(=O)Cn1cnc2ccccc21)c1cccc(F)c1 (configuration not stated) | 23.7% (inactive) | –
7 | Cc1ccc(N(CC2=NCCN2)c2cccc(O)c2)cc1 | – | inactive
8 | C[C@]12CCC(=O)C=C1CC[C@@H]1[C@@H]2[C@@H](O)C[C@@]2(C)[C@H]1CC[C@]2(O)C(=O)CO | – | inactive
9 | CN[C@@H](C)C(=O)N[C@H]1CCCC[C@H]2CC[C@@H](C(=O)N[C@@H](c3ccccc3)c3cn(CCCCc4ccc(CCCCn5cc([C@@H](NC(=O)[C@@H]6CC[C@@H]7CCCC[C@H](NC(=O)[C@H](C)NC)C(=O)N76)c6ccccc6)nn5)cc4)nn3)N2C1=O | 29.2% (inactive) | –
10 | C1COC(NC(C2CC2)C2CC2)=N1 | – | inactive
11 | CCOc1ccc(Cc2cc([C@@H]3O[C@H](CO)[C@@H](O)[C@H](O)[C@@H]3O)ccc2Cl)cc1 | 17.5% (inactive) | –
12 | Cc1ccc(NC(=O)c2cccc(C(C)(C)C#N)c2)cc1Nc1ccc2ncn(C)c(=O)c2c1 | 6.31% (inactive) | –
